{"source": "PubChem BioAssay (NCI)", "note": "This is part of a sample that, as a whole, favours compounds with a hit. Of some 79,000 tested, about 15% had one in any assay. Unmarked numbers belong to inactive results. Active and inactive are the calls of the source. No stated cut-off is given here; in the data, active means growth inhibition above about 70%; inactive means the rest. Where a SMILES comes first, the peptide text is derived from it. [ ]: non-standard residue; d: D form. The star is where a group is joined. mTyr = N[CH](Cc1cccc(O)c1)C(=O)O; Cbz = O=C(OCc1ccccc1)*; OBn = c1ccc(CO*)cc1"}
{"assay": "NCI Yeast Anticancer Drug Screen. Data for the bub3 strain (AID 167)", "conditions": "S. cerevisiae bub3 mutant strain, at 5.0 µM (retest, dose inferred, filed as 0.5), hits give high values", "summary_of_the_method": "(§1)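 In this screen, a yeast mutant lacking normal mitotic checkpoint function is challenged with compound. Relative growth versus vehicle gives the inhibition value.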"}
{"smiles": "CC(/C=N/NS(=O)(=O)c1ccc(C)cc1)=C(c1ccccc1)c1ccccc1", "growth inhibition": "43%"}
{"smiles": "CCOC(=O)Cc1cc(=O)oc2c(CN3CCN(c4ccc(C)cc4)CC3)c(O)ccc12", "growth inhibition": "7%"}
{"smiles": "Clc1ccc(/C=N\\Nc2c3ccccc3nc3ccccc23)cc1Cl", "growth inhibition": "13%"}
{"smiles": "CNC(=O)c1cc(NC(=O)c2ccc(C(=O)Nc3cc(C(=O)NC)cc(C4=NCCN4)c3)cc2)cc(C2=NCCN2)c1", "growth inhibition": "5%"}
{"smiles": "O=P1(O)c2ccccc2CS(=O)(=O)Cc2ccccc21", "growth inhibition": "16%"}
{"smiles": "CC1=C(C(=O)NCc2ccccc2)C(c2ccccc2[N+](=O)[O-])C(C(=O)NCc2ccccc2)=C(C)N1", "growth inhibition": "15%"}
{"smiles": "Oc1ccc(C2CCCCC2)cc1", "growth inhibition": "-4%"}
{"smiles": "CCN(CC)CCOc1cccc2c1C(=O)c1c(O)cccc1C2=O", "growth inhibition": "8%"}
{"smiles": "CCN(CC)C1Oc2cc3c(cc2C(c2ccc(OC)cc2)C1C)OCO3", "note": "(stereo not given)", "growth inhibition": "-34%"}
{"smiles": "COc1ccc(C2C3CCCC(C(c4ccc(OC)cc4)N2C)C32NC(=O)NC2=O)cc1", "note": "(stereo not given)", "growth inhibition": "3%"}
{"smiles": "Clc1ccc(SSc2ccc(Cl)cn2)nc1", "growth inhibition": "-3%"}
{"smiles": "CN=c1sc2c(n1C)C(=O)c1ccccc1C2=O", "growth inhibition": "28%"}
{"smiles": "O=C(Nc1cccc(Cl)c1)OCCOC(=O)Nc1cccc(Cl)c1", "growth inhibition": "-4%"}
{"smiles": "O=[N+]([O-])c1ccc2c(c1)Cc1cc(Cl)ccc1-2", "growth inhibition": "4%"}
{"smiles": "Cc1c(-c2ccccc2)ccnc1/C=N/NC(=S)NCCc1ccccc1", "growth inhibition": "55%"}
{"smiles": "O=C(O)CCC(=O)NCCNC(=O)CC(=O)O", "growth inhibition": "-68%"}
{"smiles": "Cc1cc2c(cc1S(=O)(=O)O)C1C(C3C2C2(Cl)C(Cl)=C(Cl)C3(Cl)C2(Cl)Cl)C2(Cl)C(Cl)=C(Cl)C1(Cl)C2(Cl)Cl", "note": "(stereo not given)", "growth inhibition": "-15%"}
{"smiles": "O=C1/C(=C/c2ccccc2)CNC/C1=C\\c1ccccc1", "growth inhibition": "6%"}
{"smiles": "Cc1ccc2c(c1)-c1cc(C)ccc1C2(O)c1ccccc1", "growth inhibition": "3%"}
{"smiles": "CCCc1cc2c(cc1COc1ccccc1C(=O)O)OCO2", "growth inhibition": "-6%"}
{"smiles": "O=C1OC(c2ccc3c(c2)OCO3)Sc2ccccc21", "note": "(stereo not given)", "growth inhibition": "9%"}
{"smiles": "Cc1cc(NC(=S)SCc2ccc(Cl)cc2)ccc1F", "growth inhibition": "19%"}
{"smiles": "NC(=O)CC1CCC(c2ccccc2)CC1", "note": "(stereo not given)", "growth inhibition": "-12%"}
{"smiles": "[O-]c1c2cc(-[n+]3c(-c4ccccc4)cc(-c4ccccc4)cc3-c3ccccc3)cc1CO[C@@H](c1ccccc1)[C@H](c1ccccc1)OCc1cccc(n1)CO[C@@H](c1ccccc1)[C@H](c1ccccc1)OC2", "growth inhibition": "99% (active)"}
{"smiles": "OCCN(CCO)c1cc(/C=C/c2ccnc3ccccc23)nc2ccccc12", "growth inhibition": "1%"}
{"smiles": "COC(=O)C(Cc1cccc(O)c1)NC(=O)C(CC(=O)OCc1ccccc1)NC(=O)OCc1ccccc1", "note": "(stereo not given) (Cbz-Asp(OBn)-[mTyr]-OMe; configuration not given here)", "growth inhibition": "-10%"}
{"smiles": "COc1cc[c]([Sn]([c]2ccc(OC)cc2)([c]2ccc(OC)cc2)[c]2ccc(OC)cc2)cc1", "growth inhibition": "6%"}
{"smiles": "COC(=O)CCCCCOS(=O)(=O)c1ccc(C)cc1", "growth inhibition": "-1%"}
{"smiles": "O=S(=O)(C#Cc1ccccc1)c1ccccc1", "growth inhibition": "3%"}
{"smiles": "N#CC1(C#N)C(C#N)(C#N)C12CCCCCC2", "growth inhibition": "39%"}
{"smiles": "CCOC(=O)/C(C)=N/Nc1cc(Cl)ccc1O", "growth inhibition": "-6%"}
{"smiles": "N/C(CC(=O)NOC(=O)c1ccccc1)=N/OC(=O)c1ccccc1", "growth inhibition": "-6%"}
{"smiles": "C/C(=N\\NC(=S)N1CCC(C)CC1)c1ncccn1", "growth inhibition": "-1%"}
{"smiles": "Cc1ccc(S(=O)(=O)OCC(/C=N/NC(N)=O)OCOC(C)/C=N/NC(N)=O)cc1", "note": "(stereo not given)", "growth inhibition": "1%"}
{"smiles": "CN1COc2c(Cl)cc(Cl)cc2C1", "growth inhibition": "-4%"}
{"smiles": "c1ccc2cc3c(cc2c1)Nc1c2ccccc2nc2cccc-3c12", "growth inhibition": "15%"}
{"smiles": "CCCCN(CCCC)S(=O)(=O)c1ccccc1", "growth inhibition": "3%"}
{"smiles": "Cc1cccc(N2C(c3ccccc3)c3ccc(C)cc3NS2=O)c1", "note": "(stereo not given)", "growth inhibition": "-2%"}
{"smiles": "CN(C)c1ccc(/C=N/c2nc(-c3ccccc3)cs2)cc1", "growth inhibition": "1%"}
{"smiles": "O=C1c2ccccc2-c2nc3ncccc3cc21", "growth inhibition": "4%"}
{"assay": "NCI Yeast Anticancer Drug Screen. Data for the bub3 strain (AID 167)", "conditions": "S. cerevisiae bub3 mutant strain, at 50.0 µM (retest, dose inferred, filed as 5.0), hits give high values", "summary_of_the_method": "as §1"}
{"smiles": "CC(/C=N/NS(=O)(=O)c1ccc(C)cc1)=C(c1ccccc1)c1ccccc1", "growth inhibition": "93% (active)"}
{"smiles": "CCOC(=O)Cc1cc(=O)oc2c(CN3CCN(c4ccc(C)cc4)CC3)c(O)ccc12", "growth inhibition": "86% (active)"}
{"smiles": "Clc1ccc(/C=N\\Nc2c3ccccc3nc3ccccc23)cc1Cl", "growth inhibition": "44%"}
{"smiles": "CNC(=O)c1cc(NC(=O)c2ccc(C(=O)Nc3cc(C(=O)NC)cc(C4=NCCN4)c3)cc2)cc(C2=NCCN2)c1", "growth inhibition": "1%"}
{"smiles": "O=P1(O)c2ccccc2CS(=O)(=O)Cc2ccccc21", "growth inhibition": "46%"}
{"smiles": "CC1=C(C(=O)NCc2ccccc2)C(c2ccccc2[N+](=O)[O-])C(C(=O)NCc2ccccc2)=C(C)N1", "growth inhibition": "15%"}
{"smiles": "Oc1ccc(C2CCCCC2)cc1", "growth inhibition": "62%"}
{"smiles": "CCN(CC)CCOc1cccc2c1C(=O)c1c(O)cccc1C2=O", "growth inhibition": "47%"}
{"smiles": "CCN(CC)C1Oc2cc3c(cc2C(c2ccc(OC)cc2)C1C)OCO3", "note": "(stereo not given)", "growth inhibition": "98% (active)"}
{"smiles": "COc1ccc(C2C3CCCC(C(c4ccc(OC)cc4)N2C)C32NC(=O)NC2=O)cc1", "note": "(stereo not given)", "growth inhibition": "97% (active)"}
{"smiles": "Clc1ccc(SSc2ccc(Cl)cn2)nc1", "growth inhibition": "97% (active)"}
{"smiles": "CN=c1sc2c(n1C)C(=O)c1ccccc1C2=O", "growth inhibition": "64%"}
{"smiles": "O=C(Nc1cccc(Cl)c1)OCCOC(=O)Nc1cccc(Cl)c1", "growth inhibition": "99% (active)"}
{"smiles": "O=[N+]([O-])c1ccc2c(c1)Cc1cc(Cl)ccc1-2", "growth inhibition": "7%"}
{"smiles": "Cc1c(-c2ccccc2)ccnc1/C=N/NC(=S)NCCc1ccccc1", "growth inhibition": "84% (active)"}
{"smiles": "O=C(O)CCC(=O)NCCNC(=O)CC(=O)O", "growth inhibition": "-79%"}
{"smiles": "Cc1cc2c(cc1S(=O)(=O)O)C1C(C3C2C2(Cl)C(Cl)=C(Cl)C3(Cl)C2(Cl)Cl)C2(Cl)C(Cl)=C(Cl)C1(Cl)C2(Cl)Cl", "note": "(stereo not given)", "growth inhibition": "82% (active)"}
{"smiles": "O=C1/C(=C/c2ccccc2)CNC/C1=C\\c1ccccc1", "growth inhibition": "98% (active)"}
{"smiles": "Cc1ccc2c(c1)-c1cc(C)ccc1C2(O)c1ccccc1", "growth inhibition": "95% (active)"}
{"smiles": "CCCc1cc2c(cc1COc1ccccc1C(=O)O)OCO2", "growth inhibition": "31%"}
{"smiles": "O=C1OC(c2ccc3c(c2)OCO3)Sc2ccccc21", "note": "(stereo not given)", "growth inhibition": "52%"}
{"smiles": "Cc1cc(NC(=S)SCc2ccc(Cl)cc2)ccc1F", "growth inhibition": "97% (active)"}
{"smiles": "NC(=O)CC1CCC(c2ccccc2)CC1", "note": "(stereo not given)", "growth inhibition": "-53%"}
{"smiles": "[O-]c1c2cc(-[n+]3c(-c4ccccc4)cc(-c4ccccc4)cc3-c3ccccc3)cc1CO[C@@H](c1ccccc1)[C@H](c1ccccc1)OCc1cccc(n1)CO[C@@H](c1ccccc1)[C@H](c1ccccc1)OC2", "growth inhibition": "99% (active)"}
{"smiles": "OCCN(CCO)c1cc(/C=C/c2ccnc3ccccc23)nc2ccccc12", "growth inhibition": "-13%"}
{"smiles": "COC(=O)C(Cc1cccc(O)c1)NC(=O)C(CC(=O)OCc1ccccc1)NC(=O)OCc1ccccc1", "note": "(stereo not given) (Cbz-Asp(OBn)-[mTyr]-OMe; configuration not given here)", "growth inhibition": "55%"}
{"smiles": "COc1cc[c]([Sn]([c]2ccc(OC)cc2)([c]2ccc(OC)cc2)[c]2ccc(OC)cc2)cc1", "growth inhibition": "6%"}
{"smiles": "COC(=O)CCCCCOS(=O)(=O)c1ccc(C)cc1", "growth inhibition": "-5%"}
{"smiles": "O=S(=O)(C#Cc1ccccc1)c1ccccc1", "growth inhibition": "98% (active)"}
{"smiles": "N#CC1(C#N)C(C#N)(C#N)C12CCCCCC2", "growth inhibition": "83% (active)"}
{"smiles": "CCOC(=O)/C(C)=N/Nc1cc(Cl)ccc1O", "growth inhibition": "-15%"}
{"smiles": "N/C(CC(=O)NOC(=O)c1ccccc1)=N/OC(=O)c1ccccc1", "growth inhibition": "99% (active)"}
{"smiles": "C/C(=N\\NC(=S)N1CCC(C)CC1)c1ncccn1", "growth inhibition": "98% (active)"}
{"smiles": "Cc1ccc(S(=O)(=O)OCC(/C=N/NC(N)=O)OCOC(C)/C=N/NC(N)=O)cc1", "note": "(stereo not given)", "growth inhibition": "-2%"}
{"smiles": "CN1COc2c(Cl)cc(Cl)cc2C1", "growth inhibition": "75% (active)"}
{"smiles": "c1ccc2cc3c(cc2c1)Nc1c2ccccc2nc2cccc-3c12", "growth inhibition": "78% (active)"}
{"smiles": "CCCCN(CCCC)S(=O)(=O)c1ccccc1", "growth inhibition": "14%"}
{"smiles": "Cc1cccc(N2C(c3ccccc3)c3ccc(C)cc3NS2=O)c1", "note": "(stereo not given)", "growth inhibition": "-1%"}
{"smiles": "CN(C)c1ccc(/C=N/c2nc(-c3ccccc3)cs2)cc1", "growth inhibition": "93% (active)"}
{"smiles": "O=C1c2ccccc2-c2nc3ncccc3cc21", "growth inhibition": "57%"}
